Source: paper PMC11062922 (Nature Chemical Biology, 2023)
Where two headings read alike, the source gives them in different places.

Columns and labels:
RET = settings: read-out: apparent Kd, n = 1
RPS6KA4 = settings: read-out: apparent Kd, n = 1
[1] = compound concentrations:100 nM and 1000 nM (sheet 'Lestaurtinib' of Supplementary Table 1),run:Lestaurtinib_02438_R1,Plate:MR008
[2] = compound concentrations:100 nM and 1000 nM (sheet 'Lestaurtinib' of Supplementary Table 1),run:Lestaurtinib_02438_R3,Plate:MR008
[3] = compound concentrations:100 nM and 1000 nM (sheet 'Lestaurtinib' of Supplementary Table 1),run:Lestaurtinib_02443_R1,Plate:MR009
[4] = compound concentrations:100 nM and 1000 nM (sheet 'Lestaurtinib' of Supplementary Table 1),run:Lestaurtinib_02473_R3,Plate:MR010
[5] = compound concentrations:100 nM and 1000 nM (sheet 'Lestaurtinib' of Supplementary Table 1),run:Lestaurtinib_02482_R3,Plate:MR011
[6] = compound concentrations:100 nM and 1000 nM (sheet 'Lestaurtinib' of Supplementary Table 1),run:Lestaurtinib_02487_R2,Plate:MR012
[7] = compound concentrations:100 nM and 1000 nM (sheet 'Lestaurtinib' of Supplementary Table 1),run:Lestaurtinib_02487_R3,Plate:MR012
[8] = compound concentrations:100 nM and 1000 nM (sheet 'Lestaurtinib' of Supplementary Table 1),run:Lestaurtinib_02496_R1,Plate:MR013
[9] = compound concentrations:100 nM and 1000 nM (sheet 'Lestaurtinib' of Supplementary Table 1),run:Lestaurtinib_02566_R1,Plate:MR014
[10] = compound concentrations:100 nM and 1000 nM (sheet 'Lestaurtinib' of Supplementary Table 1),run:Lestaurtinib_02577_R1,Plate:MR016
[11] = compound concentrations:100 nM and 1000 nM (sheet 'Lestaurtinib' of Supplementary Table 1),run:Lestaurtinib_02584_R3,Plate:MR017
[12] = compound concentrations:100 nM and 1000 nM (sheet 'Lestaurtinib' of Supplementary Table 1),run:Lestaurtinib_02601_R2,Plate:MR018

## Lestaurtinib
RET; compound concentrations:100 nM and 1000 nM (sheet 'Lestaurtinib' of Supplementary Table 1),run:Lestaurtinib_02437_R2,Plate:MR007
  potency estimated from few doses: 146 nM
RET; compound concentrations:100 nM and 1000 nM (sheet 'Lestaurtinib' of Supplementary Table 1),run:Lestaurtinib_02437_R3,Plate:MR007
  potency estimated from few doses: 23.5 nM
RET; [1]
  potency estimated from few doses: 279 nM
RET; compound concentrations:100 nM and 1000 nM (sheet 'Lestaurtinib' of Supplementary Table 1),run:Lestaurtinib_02438_R2,Plate:MR008
  potency estimated from few doses: 286 nM
RET; [2]
  potency estimated from few doses: 304 nM
RET; [3]
  potency estimated from few doses: 248 nM
RET; compound concentrations:100 nM and 1000 nM (sheet 'Lestaurtinib' of Supplementary Table 1),run:Lestaurtinib_02443_R3,Plate:MR009
  potency estimated from few doses: 140 nM
RET; compound concentrations:100 nM and 1000 nM (sheet 'Lestaurtinib' of Supplementary Table 1),run:Lestaurtinib_02473_R2,Plate:MR010
  potency estimated from few doses: 244 nM
RET; [4]
  potency estimated from few doses: 60 nM
RET; compound concentrations:100 nM and 1000 nM (sheet 'Lestaurtinib' of Supplementary Table 1),run:Lestaurtinib_02482_R1,Plate:MR011
  potency estimated from few doses: 239 nM
RET; [5]
  potency estimated from few doses: 209 nM
RET; [6]
  potency estimated from few doses: 140 nM
RET; [7]
  potency estimated from few doses: 213 nM
RET; [8]
  potency estimated from few doses: 219 nM
RET; compound concentrations:100 nM and 1000 nM (sheet 'Lestaurtinib' of Supplementary Table 1),run:Lestaurtinib_02496_R3,Plate:MR013
  potency estimated from few doses: 141 nM
RET; [9]
  potency estimated from few doses: 277 nM
RET; compound concentrations:100 nM and 1000 nM (sheet 'Lestaurtinib' of Supplementary Table 1),run:Lestaurtinib_02566_R3,Plate:MR014
  potency estimated from few doses: 244 nM
RET; compound concentrations:100 nM and 1000 nM (sheet 'Lestaurtinib' of Supplementary Table 1),run:Lestaurtinib_02572_R3,Plate:MR015
  potency estimated from few doses: 307 nM
RET; [10]
  potency estimated from few doses: 242 nM
RET; compound concentrations:100 nM and 1000 nM (sheet 'Lestaurtinib' of Supplementary Table 1),run:Lestaurtinib_02577_R2,Plate:MR016
  potency estimated from few doses: 142 nM
RET; compound concentrations:100 nM and 1000 nM (sheet 'Lestaurtinib' of Supplementary Table 1),run:Lestaurtinib_02577_R3,Plate:MR016
  potency estimated from few doses: 218 nM
RET; [11]
  potency estimated from few doses: 142 nM
RET; [12]
  potency estimated from few doses: 235 nM
RET; compound concentrations:100 nM and 1000 nM (sheet 'Lestaurtinib' of Supplementary Table 1),run:Lestaurtinib_02601_R3,Plate:MR018
  potency estimated from few doses: 62.4 nM
RET; compound concentrations:100 nM and 1000 nM (sheet 'Lestaurtinib' of Supplementary Table 1),run:Lestaurtinib_02606_R1,Plate:MR019
  potency estimated from few doses: 211 nM
RET; compound concentrations:100 nM and 1000 nM (sheet 'Lestaurtinib' of Supplementary Table 1),run:Lestaurtinib_02624_R1,Plate:MR020
  potency estimated from few doses: 141 nM
RET; compound concentrations:100 nM and 1000 nM (sheet 'Lestaurtinib' of Supplementary Table 1),run:Lestaurtinib_02624_R3,Plate:MR020
  potency estimated from few doses: 229 nM
RET; compound concentrations:100 nM and 1000 nM (sheet 'Lestaurtinib' of Supplementary Table 1),run:Lestaurtinib_02724_R1,Plate:MR021
  potency estimated from few doses: 275 nM
RET; compound concentrations:100 nM and 1000 nM (sheet 'Lestaurtinib' of Supplementary Table 1),run:Lestaurtinib_02724_R2,Plate:MR021
  potency estimated from few doses: 268 nM
RET; compound concentrations:100 nM and 1000 nM (sheet 'Lestaurtinib' of Supplementary Table 1),run:Lestaurtinib_02724_R3,Plate:MR021
  potency estimated from few doses: 153 nM
RET; compound concentrations:100 nM and 1000 nM (sheet 'Lestaurtinib' of Supplementary Table 1),run:Lestaurtinib_02741_R1,Plate:MR023
  potency estimated from few doses: 279 nM
RET; compound concentrations:100 nM and 1000 nM (sheet 'Lestaurtinib' of Supplementary Table 1),run:Lestaurtinib_02741_R2,Plate:MR023
  potency estimated from few doses: 279 nM
RET; compound concentrations:100 nM and 1000 nM (sheet 'Lestaurtinib' of Supplementary Table 1),run:Lestaurtinib_02741_R3,Plate:MR023
  potency estimated from few doses: 315 nM
RET; compound concentrations:100 nM and 1000 nM (sheet 'Lestaurtinib' of Supplementary Table 1),run:Lestaurtinib_02748_R1,Plate:MR024
  potency estimated from few doses: 135 nM
RET; compound concentrations:100 nM and 1000 nM (sheet 'Lestaurtinib' of Supplementary Table 1),run:Lestaurtinib_02748_R2,Plate:MR024
  potency estimated from few doses: 269 nM
RET; compound concentrations:100 nM and 1000 nM (sheet 'Lestaurtinib' of Supplementary Table 1),run:Lestaurtinib_02765_R1,Plate:MR026
  potency estimated from few doses: 320 nM
RET; compound concentrations:100 nM and 1000 nM (sheet 'Lestaurtinib' of Supplementary Table 1),run:Lestaurtinib_02765_R3,Plate:MR026
  potency estimated from few doses: 323 nM
RET; compound concentrations:100 nM and 1000 nM (sheet 'Lestaurtinib' of Supplementary Table 1),run:Lestaurtinib_02766_R3,Plate:MR027
  potency estimated from few doses: 258 nM
RET; compound concentrations:100 nM and 1000 nM (sheet 'Lestaurtinib' of Supplementary Table 1),run:Lestaurtinib_02768_R3,Plate:MR028
  potency estimated from few doses: 135 nM
RET; compound concentrations:100 nM and 1000 nM (sheet 'Lestaurtinib' of Supplementary Table 1),run:Lestaurtinib_02795_R2,Plate:MR022
  potency estimated from few doses: 286 nM
RET; compound concentrations:100 nM and 1000 nM (sheet 'Lestaurtinib' of Supplementary Table 1),run:Lestaurtinib_02795_R3,Plate:MR022
  potency estimated from few doses: 300 nM
RET; compound concentrations:100 nM and 1000 nM (sheet 'Lestaurtinib' of Supplementary Table 1),run:Lestaurtinib_02802_R1,Plate:MR029
  potency estimated from few doses: 137 nM
RET; compound concentrations:100 nM and 1000 nM (sheet 'Lestaurtinib' of Supplementary Table 1),run:Lestaurtinib_02802_R3,Plate:MR029
  potency estimated from few doses: 34.2 nM
RET; compound concentrations:100 nM and 1000 nM (sheet 'Lestaurtinib' of Supplementary Table 1),run:Lestaurtinib_03252_R1,Plate:MR032
  potency estimated from few doses: 253 nM
RET; compound concentrations:100 nM and 1000 nM (sheet 'Lestaurtinib' of Supplementary Table 1),run:Lestaurtinib_03260_R3,Plate:MR033
  potency estimated from few doses: 277 nM
RPS6KA4; compound concentrations:100 nM and 1000 nM (sheet 'Lestaurtinib' of Supplementary Table 1),run:Lestaurtinib_02339_R2,Plate:MR001
  potency estimated from few doses: 873 nM
RPS6KA4; compound concentrations:100 nM and 1000 nM (sheet 'Lestaurtinib' of Supplementary Table 1),run:Lestaurtinib_02339_R3,Plate:MR001
  potency estimated from few doses: 1210 nM
RPS6KA4; compound concentrations:100 nM and 1000 nM (sheet 'Lestaurtinib' of Supplementary Table 1),run:Lestaurtinib_02364_R2,Plate:MR002
  potency estimated from few doses: 886 nM
RPS6KA4; compound concentrations:100 nM and 1000 nM (sheet 'Lestaurtinib' of Supplementary Table 1),run:Lestaurtinib_02367_R1,Plate:MR003
  potency estimated from few doses: 1240 nM
RPS6KA4; compound concentrations:100 nM and 1000 nM (sheet 'Lestaurtinib' of Supplementary Table 1),run:Lestaurtinib_02367_R2,Plate:MR003
  potency estimated from few doses: 1330 nM
RPS6KA4; compound concentrations:100 nM and 1000 nM (sheet 'Lestaurtinib' of Supplementary Table 1),run:Lestaurtinib_02367_R3,Plate:MR003
  potency estimated from few doses: 989 nM
RPS6KA4; compound concentrations:100 nM and 1000 nM (sheet 'Lestaurtinib' of Supplementary Table 1),run:Lestaurtinib_02381_R1,Plate:MR004
  potency estimated from few doses: 884 nM
RPS6KA4; compound concentrations:100 nM and 1000 nM (sheet 'Lestaurtinib' of Supplementary Table 1),run:Lestaurtinib_02407_R1,Plate:MR005
  potency estimated from few doses: 1340 nM
RPS6KA4; compound concentrations:100 nM and 1000 nM (sheet 'Lestaurtinib' of Supplementary Table 1),run:Lestaurtinib_02407_R2,Plate:MR005
  potency estimated from few doses: 1630 nM
RPS6KA4; compound concentrations:100 nM and 1000 nM (sheet 'Lestaurtinib' of Supplementary Table 1),run:Lestaurtinib_02422_R1,Plate:MR006
  potency estimated from few doses: 975 nM
RPS6KA4; compound concentrations:100 nM and 1000 nM (sheet 'Lestaurtinib' of Supplementary Table 1),run:Lestaurtinib_02437_R1,Plate:MR007
  potency estimated from few doses: 1320 nM
RPS6KA4; [1]
  potency estimated from few doses: 769 nM
RPS6KA4; [2]
  potency estimated from few doses: 1350 nM
RPS6KA4; [3]
  potency estimated from few doses: 864 nM
RPS6KA4; [4]
  potency estimated from few doses: 1240 nM
RPS6KA4; compound concentrations:100 nM and 1000 nM (sheet 'Lestaurtinib' of Supplementary Table 1),run:Lestaurtinib_02482_R2,Plate:MR011
  potency estimated from few doses: 1340 nM
RPS6KA4; [5]
  potency estimated from few doses: 924 nM
RPS6KA4; compound concentrations:100 nM and 1000 nM (sheet 'Lestaurtinib' of Supplementary Table 1),run:Lestaurtinib_02487_R1,Plate:MR012
  potency estimated from few doses: 680 nM
RPS6KA4; [6]
  potency estimated from few doses: 745 nM
RPS6KA4; [7]
  potency estimated from few doses: 950 nM
RPS6KA4; [8]
  potency estimated from few doses: 877 nM
RPS6KA4; compound concentrations:100 nM and 1000 nM (sheet 'Lestaurtinib' of Supplementary Table 1),run:Lestaurtinib_02496_R2,Plate:MR013
  potency estimated from few doses: 822 nM
RPS6KA4; [9]
  potency estimated from few doses: 1360 nM
RPS6KA4; compound concentrations:100 nM and 1000 nM (sheet 'Lestaurtinib' of Supplementary Table 1),run:Lestaurtinib_02566_R2,Plate:MR014
  potency estimated from few doses: 971 nM
RPS6KA4; compound concentrations:100 nM and 1000 nM (sheet 'Lestaurtinib' of Supplementary Table 1),run:Lestaurtinib_02572_R2,Plate:MR015
  potency estimated from few doses: 1240 nM
RPS6KA4; [10]
  potency estimated from few doses: 1370 nM
RPS6KA4; [11]
  potency estimated from few doses: 1210 nM
RPS6KA4; [12]
  potency estimated from few doses: 1330 nM
